# Targets with a hit are over-represented here; the source holds about 7,900 in all. About 0.6% of all pairs of compound and target were hits. Unmarked numbers belong to inactive results.
# Tests used:
# Experiment in all cases: log2 fold change, soluble protein after heating vs DMSO (PISA); higher = thermal stabilisation; K562 cells, 10 uM, 30 min; active = over 0.2 and 3.5 SD of the protein, either way, in both replicates (recomputed)
# [1] = compound: CS(=O)(=O)c1ccc(-c2cnc(N)c(C(=O)Nc3ccccc3)n2)cc1
# Summary of the method: (§1)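 K562 cells at 2×10^6 cells/mL were exposed to 10 μM compound for 30 min, then aliquots were heated for 3 min across 48°C-58°C, pooled, and extracted in PBS containing 0.5% NP-40 at 4°C. The supernatant after 21,000xg for 90 min was taken as soluble protein and measured by TMTpro 16plex LC-MS/MS with channel sums equalised. Thermal stability is reported relative to control samples, with values from duplicates. Fold changes are given on a log2 scale.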
# crizotinib = compound: C[C@@H](Oc1cc(-c2cnn(C3CCNCC3)c2)cnc1N)c1c(Cl)ccc(F)c1Cl [crizotinib]
# Summary of the method: as §1
# [2] = compound: C[C@@H]1COCCN1C2=NC(=NC(=C2)C3(CC3)S(=O)(=O)C)C4=C5C=CNC5=CC=C4
# Summary of the method: as §1
# [3] = compound: C[C@H](C1=CC=C(C=C1)C(=O)NC2=C3C=CNC3=NC=C2)N
# Summary of the method: as §1
# duvelisib = compound: C[C@H](Nc1ncnc2nc[nH]c12)c1cc2cccc(Cl)c2c(=O)n1-c1ccccc1 [duvelisib]
# Summary of the method: as §1
# gandotinib = compound: Cc1cc(Nc2cc(CN3CCOCC3)c3nc(C)c(Cc4ccc(Cl)cc4F)n3n2)n[nH]1 [gandotinib]
# Summary of the method: as §1
# tozasertib = compound: Cc1cc(Nc2cc(N3CCN(C)CC3)nc(Sc3ccc(NC(=O)C4CC4)cc3)n2)n[nH]1 [tozasertib]
# Summary of the method: as §1
# [4] = compound: Cc1cc(SCc2sc(-c3ccc(C(F)(F)F)cc3)nc2C)ccc1OCC(=O)O
# Summary of the method: as §1
# doramapimod = compound: Cc1ccc(-n2nc(C(C)(C)C)cc2NC(=O)Nc2ccc(OCCN3CCOCC3)c3ccccc23)cc1 [doramapimod]
# Summary of the method: as §1
# ispinesib = compound: Cc1ccc(C(=O)N(CCCN)[C@@H](c2nc3cc(Cl)ccc3c(=O)n2Cc2ccccc2)C(C)C)cc1 [ispinesib]
# Summary of the method: as §1
# Chain of UniProt O14976 (O14976 whole entry, looked up): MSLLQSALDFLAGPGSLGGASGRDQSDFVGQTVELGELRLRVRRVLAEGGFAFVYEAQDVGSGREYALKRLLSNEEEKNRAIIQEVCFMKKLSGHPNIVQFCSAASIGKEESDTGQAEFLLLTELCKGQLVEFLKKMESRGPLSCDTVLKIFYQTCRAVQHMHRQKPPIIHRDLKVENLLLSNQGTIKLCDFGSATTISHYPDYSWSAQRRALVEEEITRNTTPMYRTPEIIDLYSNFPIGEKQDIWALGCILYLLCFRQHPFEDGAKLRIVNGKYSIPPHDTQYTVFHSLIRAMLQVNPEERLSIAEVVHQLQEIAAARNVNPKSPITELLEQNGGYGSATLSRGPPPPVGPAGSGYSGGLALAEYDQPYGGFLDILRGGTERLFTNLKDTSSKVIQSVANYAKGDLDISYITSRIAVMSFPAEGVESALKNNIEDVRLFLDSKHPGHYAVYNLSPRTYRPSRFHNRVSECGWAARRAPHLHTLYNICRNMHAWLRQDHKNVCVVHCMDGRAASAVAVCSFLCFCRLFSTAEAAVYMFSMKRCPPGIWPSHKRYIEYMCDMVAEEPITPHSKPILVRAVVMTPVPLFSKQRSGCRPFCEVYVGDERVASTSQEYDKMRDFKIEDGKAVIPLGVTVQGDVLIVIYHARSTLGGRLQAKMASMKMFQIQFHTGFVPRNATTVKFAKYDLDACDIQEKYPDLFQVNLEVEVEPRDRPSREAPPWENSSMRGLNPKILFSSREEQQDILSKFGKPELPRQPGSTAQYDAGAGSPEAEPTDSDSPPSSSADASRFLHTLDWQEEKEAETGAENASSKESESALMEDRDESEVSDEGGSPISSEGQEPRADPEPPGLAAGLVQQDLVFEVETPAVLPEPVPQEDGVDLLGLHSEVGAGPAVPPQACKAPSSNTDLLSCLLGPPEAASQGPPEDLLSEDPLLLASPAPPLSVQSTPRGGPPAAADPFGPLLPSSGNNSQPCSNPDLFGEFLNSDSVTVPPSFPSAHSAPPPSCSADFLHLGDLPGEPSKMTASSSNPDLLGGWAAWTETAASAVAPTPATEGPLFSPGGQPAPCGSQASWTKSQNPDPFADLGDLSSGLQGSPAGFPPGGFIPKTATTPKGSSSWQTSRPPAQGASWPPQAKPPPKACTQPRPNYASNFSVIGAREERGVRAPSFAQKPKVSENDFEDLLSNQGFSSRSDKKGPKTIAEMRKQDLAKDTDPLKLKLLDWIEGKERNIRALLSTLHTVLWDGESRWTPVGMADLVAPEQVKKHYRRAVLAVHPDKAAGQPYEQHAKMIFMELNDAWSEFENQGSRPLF
# Chain of UniProt Q92917 (Q92917 whole entry, looked up): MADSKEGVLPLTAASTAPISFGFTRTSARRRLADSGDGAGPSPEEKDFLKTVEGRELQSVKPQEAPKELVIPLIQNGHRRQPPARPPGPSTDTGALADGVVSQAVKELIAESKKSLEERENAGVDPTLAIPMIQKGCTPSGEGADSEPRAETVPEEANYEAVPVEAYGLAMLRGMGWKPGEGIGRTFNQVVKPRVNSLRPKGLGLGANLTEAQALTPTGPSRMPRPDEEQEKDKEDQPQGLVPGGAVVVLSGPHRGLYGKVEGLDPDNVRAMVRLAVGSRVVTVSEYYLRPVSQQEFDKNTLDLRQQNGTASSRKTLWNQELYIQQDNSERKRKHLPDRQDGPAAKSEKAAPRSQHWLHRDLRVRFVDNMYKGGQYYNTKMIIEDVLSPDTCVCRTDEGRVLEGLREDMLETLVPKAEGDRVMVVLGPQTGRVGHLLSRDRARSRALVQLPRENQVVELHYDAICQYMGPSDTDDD
# Chain of UniProt Q8NCW6 (Q8NCW6 whole entry, looked up): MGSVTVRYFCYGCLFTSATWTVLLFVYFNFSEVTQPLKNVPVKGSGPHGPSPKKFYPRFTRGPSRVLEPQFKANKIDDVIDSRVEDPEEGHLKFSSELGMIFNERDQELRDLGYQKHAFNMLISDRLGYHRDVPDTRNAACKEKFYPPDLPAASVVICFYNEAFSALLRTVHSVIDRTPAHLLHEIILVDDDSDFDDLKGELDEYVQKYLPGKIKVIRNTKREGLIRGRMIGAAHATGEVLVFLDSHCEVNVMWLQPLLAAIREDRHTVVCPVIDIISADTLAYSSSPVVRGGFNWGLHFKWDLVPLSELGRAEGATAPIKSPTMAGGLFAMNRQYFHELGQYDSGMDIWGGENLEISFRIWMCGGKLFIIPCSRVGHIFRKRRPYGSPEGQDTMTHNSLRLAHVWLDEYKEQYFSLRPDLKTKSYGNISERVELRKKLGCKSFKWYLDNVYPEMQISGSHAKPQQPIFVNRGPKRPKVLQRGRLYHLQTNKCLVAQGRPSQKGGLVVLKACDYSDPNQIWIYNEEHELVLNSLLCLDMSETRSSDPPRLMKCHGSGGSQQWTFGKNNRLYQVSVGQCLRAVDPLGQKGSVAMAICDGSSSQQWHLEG
# Chain of UniProt P85037 (P85037 whole entry, looked up): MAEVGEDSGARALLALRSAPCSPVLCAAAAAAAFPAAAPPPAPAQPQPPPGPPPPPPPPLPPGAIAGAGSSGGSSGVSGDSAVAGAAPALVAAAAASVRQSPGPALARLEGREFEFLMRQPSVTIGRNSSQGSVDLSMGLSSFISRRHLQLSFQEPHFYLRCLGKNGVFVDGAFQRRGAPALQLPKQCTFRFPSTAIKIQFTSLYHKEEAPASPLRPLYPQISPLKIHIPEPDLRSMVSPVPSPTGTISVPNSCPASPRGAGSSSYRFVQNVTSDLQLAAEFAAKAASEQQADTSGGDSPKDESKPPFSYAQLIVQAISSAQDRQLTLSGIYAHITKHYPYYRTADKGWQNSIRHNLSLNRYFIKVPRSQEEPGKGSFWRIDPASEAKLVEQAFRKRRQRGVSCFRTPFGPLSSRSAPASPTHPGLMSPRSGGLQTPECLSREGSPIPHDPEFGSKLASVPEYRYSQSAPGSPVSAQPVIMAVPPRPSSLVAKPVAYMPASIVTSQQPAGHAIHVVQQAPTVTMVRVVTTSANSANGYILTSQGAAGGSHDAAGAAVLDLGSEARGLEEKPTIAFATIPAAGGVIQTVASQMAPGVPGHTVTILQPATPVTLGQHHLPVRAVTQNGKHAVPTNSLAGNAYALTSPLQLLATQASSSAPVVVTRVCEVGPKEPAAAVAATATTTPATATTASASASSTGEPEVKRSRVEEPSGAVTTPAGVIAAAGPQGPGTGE
# Chain of UniProt P31943 (P31943 whole entry, looked up): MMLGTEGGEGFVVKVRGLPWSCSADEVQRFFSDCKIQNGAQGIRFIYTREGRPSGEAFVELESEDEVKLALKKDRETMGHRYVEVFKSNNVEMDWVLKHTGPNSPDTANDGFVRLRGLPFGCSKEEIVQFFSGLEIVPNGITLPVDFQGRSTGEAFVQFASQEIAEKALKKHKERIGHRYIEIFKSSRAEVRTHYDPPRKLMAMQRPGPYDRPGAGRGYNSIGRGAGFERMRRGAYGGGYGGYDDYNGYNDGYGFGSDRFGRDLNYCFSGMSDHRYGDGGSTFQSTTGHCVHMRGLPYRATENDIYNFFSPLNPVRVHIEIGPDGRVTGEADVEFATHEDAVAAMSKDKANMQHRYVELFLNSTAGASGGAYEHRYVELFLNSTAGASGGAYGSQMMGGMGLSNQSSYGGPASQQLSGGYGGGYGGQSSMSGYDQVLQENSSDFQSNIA
# Chain of UniProt P06280 (P06280 whole entry, looked up): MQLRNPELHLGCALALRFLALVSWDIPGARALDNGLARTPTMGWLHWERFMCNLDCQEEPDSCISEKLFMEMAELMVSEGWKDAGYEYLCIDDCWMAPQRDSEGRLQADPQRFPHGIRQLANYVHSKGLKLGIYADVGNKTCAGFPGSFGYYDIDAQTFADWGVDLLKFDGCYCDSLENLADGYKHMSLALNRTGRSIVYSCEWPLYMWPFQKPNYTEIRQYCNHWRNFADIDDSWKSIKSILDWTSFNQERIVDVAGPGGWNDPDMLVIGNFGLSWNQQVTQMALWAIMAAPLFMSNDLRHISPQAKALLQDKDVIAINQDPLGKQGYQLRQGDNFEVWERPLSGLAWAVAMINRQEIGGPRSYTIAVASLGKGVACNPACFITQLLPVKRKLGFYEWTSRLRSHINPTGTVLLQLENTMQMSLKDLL
# Chain of UniProt P08754 (P08754 whole entry, looked up): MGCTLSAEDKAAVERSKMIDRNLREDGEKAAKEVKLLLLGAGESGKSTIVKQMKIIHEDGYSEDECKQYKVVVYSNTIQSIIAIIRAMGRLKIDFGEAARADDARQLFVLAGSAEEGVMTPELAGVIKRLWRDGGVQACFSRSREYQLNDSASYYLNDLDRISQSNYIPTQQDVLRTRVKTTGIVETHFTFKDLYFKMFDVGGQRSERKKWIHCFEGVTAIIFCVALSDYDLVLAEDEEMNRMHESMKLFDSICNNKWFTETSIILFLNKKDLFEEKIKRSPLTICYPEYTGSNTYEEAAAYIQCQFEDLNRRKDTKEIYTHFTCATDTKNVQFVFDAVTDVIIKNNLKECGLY
# Chain of UniProt Q9H4G4 (Q9H4G4 whole entry, looked up): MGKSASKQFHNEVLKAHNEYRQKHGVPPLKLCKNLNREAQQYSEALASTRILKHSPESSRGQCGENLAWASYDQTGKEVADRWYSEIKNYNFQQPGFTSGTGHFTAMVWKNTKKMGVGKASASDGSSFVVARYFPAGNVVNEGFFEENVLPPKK
# Chain of UniProt P50213 (P50213 whole entry, looked up): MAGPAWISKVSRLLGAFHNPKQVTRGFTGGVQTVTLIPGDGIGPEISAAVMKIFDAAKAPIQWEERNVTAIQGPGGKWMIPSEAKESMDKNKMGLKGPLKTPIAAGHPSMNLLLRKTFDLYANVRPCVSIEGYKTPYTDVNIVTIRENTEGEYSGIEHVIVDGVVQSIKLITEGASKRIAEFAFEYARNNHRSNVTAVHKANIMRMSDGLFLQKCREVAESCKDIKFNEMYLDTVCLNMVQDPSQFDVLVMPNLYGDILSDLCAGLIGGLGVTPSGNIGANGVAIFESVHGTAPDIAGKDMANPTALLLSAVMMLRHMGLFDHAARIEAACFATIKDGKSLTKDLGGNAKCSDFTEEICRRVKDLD
Target,log2 fold change [1],log2 fold change (crizotinib),log2 fold change [2],log2 fold change [3],log2 fold change (duvelisib),log2 fold change (gandotinib),log2 fold change (tozasertib),log2 fold change [4],log2 fold change (doramapimod),log2 fold change (ispinesib)
GLIPR2 (UniProt Q9H4G4),0.034,-0.243,-0.018,-0.064,0.1,0.157,-0.062,0.007,-0.01,-0.459 (active)
IDH3A (UniProt P50213),0.023,0.006,0.07,-0.046,0.063,-0.037,-0.029,0.022,-0.024,0.013
GUK1 isoform 2 (UniProt Q16774),0.13,-0.007,0.161,0.049,0.123,-0.03,0.018,0.102,-0.004,0.012
GAB2 (UniProt Q9UQC2),-0.084,-0.899 (active),-0.361,0.033,-0.836 (active),-0.071,-0.34,0.181,0.118,-0.511
GALC (UniProt P54803),0.03,-0.023,0.03,-0.012,-0.049,0.008,0.033,0,-0.01,-0.135
HDAC6 (UniProt Q9UBN7),-0.019,-0.057,-0.007,0.066,0.045,0.079,-0.091,0.062,0.015,-0.027
GUSB (UniProt P08236),0.053,0.004,-0.018,0.063,0.066,0.051,0.006,-0.039,0.042,-0.03
HOMER1 (UniProt Q86YM7),-0.011,-0.015,0.071,-0.014,0.024,-0.068,0.046,-0.002,0.027,0.083
GSK3A (UniProt P49840),0.322 (active),0.129,0.053,0.015,0.044,0.201,-0.006,0.015,-0.039,0.072
HBA1 (UniProt P69905),0.009,0.097,0.213,-0.058,0.094,0.025,0.081,0.004,0,0.24
HIC2 (UniProt Q96JB3),-0.037,0.067,-0.079,0.043,-0.103,0.088,0.121,0.011,0.121,-0.061
GNAS (UniProt Q5JWF2),0.049,0.047,0.039,-0.031,0.07,-0.034,-0.026,0.003,0.007,-0.141
FKBP4 (UniProt Q02790),0.013,-0.008,0.042,-0.068,0.019,-0.105,-0.005,0.077,-0.052,-0.017
GALNT11 (UniProt Q8NCW6),0.039,0.04,0.112,0.018,0.039,0.045,0.027,-0.061,0.045,-0.163
GLA (UniProt P06280),-0.033,-0.205,-0.019,0.018,-0.027,-0.066,-0.03,0.034,-0.036,-0.148
HMGN2 (UniProt P05204),-0.093,0.051,-0.201,-0.019,-0.062,-0.212,-0.031,-0.058,-0.1,-0.048
HNRNPH1 (UniProt P31943),0.027,-0.171,-0.012,0.02,-0.026,-0.017,-0.01,0.126,-0.012,-0.068
GAK (UniProt O14976),0.49,0.115,-0.081,1.26,-0.245,0.02,0.223,-0.121,0.206,-0.157
HBQ1 (UniProt P09105),-0.017,0.037,0.065,-0.148,0.129,-0.002,0.015,-0.023,-0.003,0.092
GYS1 (UniProt P13807),0.017,-0.097,-0.187,0.311,-0.147,-0.015,-0.079,0.184,0.271,-0.231
GALNT2 (UniProt Q10471),0.056,-0.005,0.093,-0.015,0.05,-0.024,-0.065,0.022,-0.001,0.034
HLTF (UniProt Q14527),-0.034,0.045,-0.143,0.006,-0.006,-0.078,-0.023,0.063,-0.003,0.006
GNAI3 (UniProt P08754),0.121,0.103,-0.122,0.003,0.002,0.039,-0.023,-0.014,0.036,-0.008
FARS2 (UniProt O95363),0.004,-0.043,0.088,0.041,0.073,-0.021,0.045,0.06,-0.023,-0.157
GPKOW (UniProt Q92917),0.004,-0.147,0.104,-0.004,0.087,-0.094,-0.121,0.195,-0.03,-0.013
FOXK1 (UniProt P85037),-1.1 (active),0.336,0.897,-0.482,0.582,-1.34 (active),0.127,-0.148,-0.126,0.373
HPCAL1 (UniProt P37235),0.015,0.011,0.08,-0.047,0.032,-0.033,0.024,-0.014,-0.027,-0.054
HDAC2 (UniProt Q92769),-0.01,0.08,-0.02,-0.046,0.022,0.003,-0.002,-0.029,0.011,0.072
GIGYF2 (UniProt Q6Y7W6),0.005,-0.084,0.083,0,0.006,-0.03,-0.012,0.114,-0.028,-0.179
HNRNPUL1 (UniProt Q9BUJ2),0.007,-0.023,-0.016,0.147,-0.036,0.049,0.039,0.085,-0.025,-0.019

# Source: the supplement of paper PMC10849652
